Calls of active or inactive are those of the source.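 The calls were made as follows, unless noted: active = fluorescence slope higher than the sample average by over 3 SD (cut at about -0.22 in these data, passing the limit was not always enough); inactive = the rest.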
What was measured:
[1] = inhibitors of TNFa-induced NFkB p65 translocation, primary screen, imaging, HUVEC, MLSMR starter and 10KST1 sets (AID 438;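 active = inhibition above 20% together with a positive visual image hit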;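 also: compound added about 3h40 before a 20 min TNFalpha stimulation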;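 as to inhibition: signal is the nuclear over cytoplasmic p65 intensity ratio per well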); conditions: HUVEC TNFa-induced p65 nuclear translocation; cell count: measured here: nuclei count (cytotoxicity indicator), at 2.08 µM; inhibition: at 2 µM, stronger effect = higher value, 0% TNFa-plus-vehicle, 100% no-TNFa wells
[2] = inhibitors of mutant huntingtin aggregation, primary screen, imaging, exon1htt(103Q)mCFP cells, high-content imaging (AID 483;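 active = visual image review flags a hit and inhibition of aggregation exceeds 20%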;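 also: compound exposure lasted 3 days before fixation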;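 as to nuclei count: percent of the per-plate median nuclei count of sample wells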); conditions: exon1htt(103Q)mCFP cell line, aggregate imaging, at 2 µM; inhibition of aggregation: stronger effect = higher value; nuclei count: measured here: cell count, toxicity
[3] = inhibitors of E-selectin induction by TNFa, primary screen, imaging, HUVEC, immunofluorescence, MLSMR starter and 10KST1 sets (AID 487;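 active = visually confirmed hit in the image check and inhibition above 20%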;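 as to inhibition: signal is fraction of cell area covered by stained E-selectin grains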;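 as to nuclei count: 100% = median nuclei count of all wells on the same plate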); conditions: HUVEC TNFalpha-induced E-selectin immunofluorescence imaging, at 2 µM; inhibition: stronger effect = higher value; nuclei count: measured here: cell number, toxicity
[4] = biological target: Voltage-gated potassium channel subunit beta-2 (Rattus norvegicus) (UniProt P62483); assay: KvBeta enzyme negative modulators, primary screen, biochemical, NADPH fluorescence (AID 622); conditions: recombinant KvBeta, 4-cyanobenzaldehyde reduction, at 10 µM, stronger effect = higher value;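 also: slope of raw intensity against log time taken from 70 to 1610 s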
[5] = biological target: Voltage-gated potassium channel subunit beta-2 (Rattus norvegicus) (UniProt P62483); assay: KvBeta positive modulators, primary screen, biochemical, NADPH fluorescence (AID 623;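 active = NADPH fluorescence slope more negative than the mean of all samples by about 3 SD, 99.7% confidence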;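 also: fluorescence intensity change per second fitted from 20 to 320 s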); conditions: Recombinant KvBeta, NADPH fluorescence decrease slope, 10 min; at 10 µM; stronger effect = lower value
[6] = biological target: Alpha-2C adrenergic receptor (Homo sapiens) (UniProt P18825); assay: modulators of alpha2C/GIRK thallium flux, primary screen, cell-based, HEK293 alpha2C/GIRK1/2 (AID 624;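 active = fluorescence slope after compound addition differing from the mean of all screened samples at 99.7% confidence, in either direction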;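 also: slope of fluorescence ratio to pre-addition baseline per second over 15 to 24 s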); conditions: thallium flux BTC fluorescence, at 10 µM, actives lie on both sides
[7] = inhibitors of Sendai virus-induced IRF3 signaling, primary screen, TLR/RLR signaling modifier project, cell-based, Sendai virus stimulus, luciferase, 10K MLSCN set (AID 602276;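 active = inhibition at or above 50% at 10 µM; inactive = inhibition below 50%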;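 also: firefly luciferase from ISG56 promoter only with Renilla not read in this screen; 0% = Sendai virus plus DMSO and 100% = medium plus DMSO without virus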); conditions: HEK293 RL24 IRF3 luciferase reporter, at 10 µM, stronger effect = higher value
[8] = inhibitors of poly I:C-induced TLR3 signaling, primary screen, cell-based, poly I:C stimulus, luciferase, 10K MLSCN set (AID 602277;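 active = inhibition of the reporter signal at or above 50%; inactive = inhibition below 50%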); conditions: HEK293-TLR3 RL24 IRF3 luciferase reporter, at 10 µM, stronger effect = higher value

Chain of Voltage-gated potassium channel subunit beta-2 (Rattus norvegicus) (P62483 whole entry, looked up): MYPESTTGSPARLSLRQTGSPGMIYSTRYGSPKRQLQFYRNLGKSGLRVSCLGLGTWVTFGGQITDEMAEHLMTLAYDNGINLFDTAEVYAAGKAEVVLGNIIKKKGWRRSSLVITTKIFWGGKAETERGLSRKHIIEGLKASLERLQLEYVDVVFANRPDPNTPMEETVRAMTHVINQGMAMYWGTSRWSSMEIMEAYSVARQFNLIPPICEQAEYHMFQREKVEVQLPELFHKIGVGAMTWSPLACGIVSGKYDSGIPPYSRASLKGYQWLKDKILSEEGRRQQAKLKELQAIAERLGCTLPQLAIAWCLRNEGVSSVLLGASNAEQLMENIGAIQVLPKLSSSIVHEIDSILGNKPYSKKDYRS
Chain of Alpha-2C adrenergic receptor (Homo sapiens) (P18825 whole entry, looked up): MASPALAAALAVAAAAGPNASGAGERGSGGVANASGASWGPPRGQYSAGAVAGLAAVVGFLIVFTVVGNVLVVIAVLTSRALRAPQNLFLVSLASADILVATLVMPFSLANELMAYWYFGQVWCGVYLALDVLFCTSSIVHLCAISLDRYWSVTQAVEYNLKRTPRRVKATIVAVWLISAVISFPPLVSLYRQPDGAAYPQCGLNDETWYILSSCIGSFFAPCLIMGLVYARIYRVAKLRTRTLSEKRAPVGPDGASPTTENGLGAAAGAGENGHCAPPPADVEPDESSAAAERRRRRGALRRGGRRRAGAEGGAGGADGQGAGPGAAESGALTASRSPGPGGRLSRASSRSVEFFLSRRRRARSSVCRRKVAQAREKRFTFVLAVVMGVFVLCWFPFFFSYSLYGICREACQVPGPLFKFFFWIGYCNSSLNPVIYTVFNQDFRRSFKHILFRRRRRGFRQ

| SMILES | cell count [1] | inhibition [1] | inhibition of aggregation [2] | nuclei count [2] [%] | inhibition [3] | nuclei count [3] [%] | fluorescence slope [4] | NADPH fluorescence slope [5] | slope [6] | inhibition [7] | inhibition [8] |
| --- | --- | --- | --- | --- | --- | --- | --- | --- | --- | --- | --- |
| O=C1CC(c2ccccc2)CC(O)=C1C=NCCN1CCOCC1 (centres undefined) | 541 | -2.9% (inactive) | 24.1% (inactive) | 94.3 | 37.7% (inactive) | 99.1 | -0.441 (inactive) | 1.8e-05 (inactive) | 0.00626 (inactive) | 7.02% (inactive) | 31.4% (inactive) |
| Cc1[nH]c(C(=O)N2CCCCC2)c(C)c1C(=O)NC1CCCCC1 | 425 | 0.5% (inactive) | 6.3% (inactive) | 97.4 | -49.8% (inactive) | 123 | -0.528 (inactive) | 2.6e-05 (inactive) | 0.00631 (inactive) | 5.02% (inactive) | 4.54% (inactive) |
| COCCNC(=O)C(c1ccc(C)o1)N(Cc1ccc(F)cc1)C(=O)Cn1nnc2ccccc21 (centres undefined) | 591 | -8.1% (inactive) | -12.2% (inactive) | 121 | 12.3% (inactive) | 108 | -0.381 (inactive) | -7.3e-05 (inactive) | 0.00726 (inactive) | 9.7% (inactive) | 24.6% (inactive) |
| CCCN(CCC)C(=O)c1c(C)[nH]c(C(=O)OCC)c1C | 740 | 0.6% (inactive) | 2% (inactive) | 109 | -78.7% (inactive) | 106 | -0.605 (inactive) | -2.3e-05 (inactive) | 0.00726 (inactive) | -15.1% (inactive) | -1.04% (inactive) |
| O=C(Nc1cnn(C23CC4CC(CC(C4)C2)C3)c1)c1cnn2c(C(F)(F)F)cc(-c3ccco3)nc12 | 501 | -8.8% (inactive) | -4.4% (inactive) | 108 | -107% (inactive) | 121 | -0.498 (inactive) | -2.2e-05 (inactive) | 0.00429 (inactive) | 8.99% (inactive) | -44.9% (inactive) |
| CCOCCCNC(=O)C1CCN(S(=O)(=O)N(CC(C)C)CC(C)C)CC1 | 689 | -5.1% (inactive) | 17.3% (inactive) | 79.1 | -91.6% (inactive) | 100 | -0.503 (inactive) | -5.5e-05 (inactive) | 0.00467 (inactive) | 16.6% (inactive) | 19.9% (inactive) |
| O=C(NC12CC3CC(CC(C3)C1)C2)c1cncc(O)c1 | 708 | 13.5% (inactive) | -6.2% (inactive) | 102 | -200% (inactive) | 128 | -0.608 (inactive) | 5e-06 (inactive) | 0.0069 (inactive) | 7.2% (inactive) | 26.8% (inactive) |
| CCc1ccc(N2CC(C(=O)OCC(=O)Nc3cc(C)on3)CC2=O)cc1 (centres undefined) | 465 | 5.3% (inactive) | -4.7% (inactive) | 102 | -6.8% (inactive) | 92.3 | -0.368 (inactive) | -2.5e-05 (inactive) | 0.00565 (inactive) | 5.09% (inactive) | 20.1% (inactive) |
| CC1(C)CC(=O)CC(C2(O)C(=O)N(Cc3ccccc3)c3ccccc32)O1 (centres undefined) | 500 | -2.4% (inactive) | -3.9% (inactive) | 82.2 | -9.4% (inactive) | 120 | -0.548 (inactive) | 1.3e-05 (inactive) | 0.00527 (inactive) | -9.58% (inactive) | -5.31% (inactive) |
| O=C(Cn1ncc2c1-c1ccccc1OC2)N1CCN(c2ccccn2)CC1 | 631 | -1.1% (inactive) | -24.9% (inactive) | 131 | -55.8% (inactive) | 111 | -0.587 (inactive) | -5.3e-05 (inactive) | 0.00617 (inactive) | 3.72% (inactive) | 26.9% (inactive) |
| Clc1ccc2nc(N3CCCCC3)[nH]c2c1 | 706 | 5.6% (inactive) | 11.3% (inactive) | 98.7 | -82.5% (inactive) | 102 | -0.446 (inactive) | -6.8e-05 (inactive) | 0.00544 (inactive) | -26% (inactive) | -98.5% (inactive) |
| CN(C)S(=O)(=O)c1ccc(C(=O)NCc2cccs2)cc1 | 436 | 4.7% (inactive) | 6.5% (inactive) | 105 | 15.4% (inactive) | 125 | -0.611 (inactive) | -2.1e-05 (inactive) | 0.00652 (inactive) | 3.68% (inactive) | 3.16% (inactive) |
| O=C(CSCc1cnn(-c2ccccc2)c1-n1cccc1)NCC1CCCO1 (centres undefined) | 587 | -10% (inactive) | -10.3% (inactive) | 101 | -1.9% (inactive) | 121 | -0.581 (inactive) | -4.7e-05 (inactive) | 0.00606 (inactive) | 2.57% (inactive) | 15.3% (inactive) |
| Cc1cccc(C)c1NC(=O)CS(=O)CC(=O)NC1CCCc2ccccc21 (centres undefined) | 562 | -5.5% (inactive) | -3.7% (inactive) | 62.2 | -73.7% (inactive) | 108 | -0.61 (inactive) | -3e-05 (inactive) | 0.00417 (inactive) | 12.3% (inactive) | 20.9% (inactive) |

Source: PubChem BioAssay
